# Data published in PubChem BioAssay AID1851 (National Center for Advancing Translational Sciences (NCATS), 2009).
# Screen size: about 16,000 compounds; about 5,700 (36%) were called active. Not shown: some 24% with an inconclusive outcome. Calls follow the shape of the dose curve; as a rule, active = well fitted curve in the direction sought with a large enough effect; inconclusive = small, poorly fitted or top-dose-only effect, or effect the other way; inactive = no such curve, though single readings can be large or run the other way. The list shows a part of the results.
# Target: Cytochrome P450 1A2 (Homo sapiens) (UniProt P05177)
# Sequence (P05177 whole entry, looked up): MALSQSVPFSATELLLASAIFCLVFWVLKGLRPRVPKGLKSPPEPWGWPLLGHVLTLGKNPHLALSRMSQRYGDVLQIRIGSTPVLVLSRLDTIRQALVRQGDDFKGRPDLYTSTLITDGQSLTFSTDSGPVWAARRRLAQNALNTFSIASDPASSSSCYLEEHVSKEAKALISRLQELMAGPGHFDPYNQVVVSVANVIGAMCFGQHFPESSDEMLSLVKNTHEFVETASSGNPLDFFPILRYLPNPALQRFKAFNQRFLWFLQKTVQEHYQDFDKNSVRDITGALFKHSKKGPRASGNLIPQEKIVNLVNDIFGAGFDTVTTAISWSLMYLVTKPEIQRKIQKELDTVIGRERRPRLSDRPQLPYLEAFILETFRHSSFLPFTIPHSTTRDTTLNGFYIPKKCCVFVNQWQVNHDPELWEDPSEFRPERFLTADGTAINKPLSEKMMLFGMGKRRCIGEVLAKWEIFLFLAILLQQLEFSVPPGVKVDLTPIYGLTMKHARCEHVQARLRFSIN
# Experiment: Cytochrome panel assay with activity outcomes
# Conditions: recombinant CYP, pro-luciferin dealkylation, luminescence, p450-cyp1a2; series mostly up to 57.1 µM
# % is scaled to controls: 0 for no effect and ±100 for the full control effect.
Compound,AC50,"activity, negative = inhibition"
Cc1ccc2nc(NC(=O)CSCC(=O)OCC(=O)c3ccc(Br)cc3)sc2c1,8.91 µM (active),–
O=C(c1ccc(CN2CCc3ccccc3C2)cc1)N1CCc2ccccc2C1,inactive,–
CC(=O)NS(=O)(=O)c1ccc(NC(=O)NC2CCCCC2)cc1,inactive,–
Nc1nc(Sc2ccc([N+](=O)[O-])c3nonc23)c2[nH]cnc2n1,–,-26.1% [at 2.29 µM] (inactive)
CCCn1c(=O)c2[nH]c(-c3ccccc3)nc2n(CCC)c1=O,0.0794 µM (active),–
O=C(c1cnn(-c2ccccc2)c1)c1ccc2ccccc2c1O,2.51 µM (active),–
CCCCN1C(=O)C(NC(=O)CC(C)C)(C(F)(F)F)C2=C1CC(C)(C)CC2=O (configuration not stated),inactive,–
CC(C)C(=O)NC(=S)Nc1ccccc1C(=O)Nc1ccccc1,6.31 µM (active),–
CN(Cc1ccco1)c1ncncc1-c1ccccc1Cl,25.1 µM (active),–
C=CCNc1sc(C(=O)c2ccccc2)c(N)c1C#N,3.16 µM (active),–
Cc1cc(C(=O)OC2CCOC2=O)c2ccccc2n1 (configuration not stated),2.82 µM (active),–
O=S1(=O)[C@H]([C@H]2CC3c4ccccc4C2c2ccccc23)[C@@H](N2CCCCC2)[C@@H]1c1ccccc1,–,1.63% [at 2.29 µM] (inactive)
COc1cc(C)nc(N2CCCC(C(=O)Nc3cc(Cl)ccc3OC)C2)n1 (configuration not stated),3.55 µM (active),–
COc1cccc(C(=O)Nc2ccc(-c3nnc(-c4ccco4)o3)cc2)c1,inactive,–
CC(=O)Nc1ccc(S(=O)(=O)NC(CC(=O)NCCC2=CCCCC2)C(C)C)cc1 (configuration not stated),inactive,–
CC[C@H]1C2=C3C(CC[C@H]4C(OCc5ccc(F)cc5C(F)(F)F)OC[C@](C)([C@@H]34)N(C(=O)OC(C)(C)C)C2)C(COC(C)=O)C1COC(C)=O (some centres not stated),inactive,–
NCCNS(=O)(=O)c1cccc2cnccc12,inactive,–
C[C@@H](N=C(N)N)C(=O)O,–,-4.5% [at 11.4 µM] (inactive)
CCC/C=C(\CCC)C(NC(=O)c1ccc(C(=O)OC)cc1)c1ccc(C(=O)OC)cc1 (configuration not stated),inactive,–
CCC(=O)c1ccc2c(c1)N(CCCN(C)C)c1ccccc1S2,0.631 µM (active),–
COc1ccc2[nH]cc(CCNc3ncncc3-c3c(C)noc3C)c2c1,12.6 µM (active),–
Cn1c(=O)cnc2cnc(Nc3ccccc3)nc21,2 µM (active),–
Fc1ccc(COc2ccc(Br)cc2CNCc2ccncc2)cc1,0.316 µM (active),–

Compound,AC50,"activity, negative = inhibition"
CCOC(=O)c1c(NC(=O)Cn2cc([N+](=O)[O-])cn2)sc2c1CCC2,2.82 µM (active),–
O=C(c1cccc(F)c1)N1CCC2(CC1)CCN(c1ccccc1)CC2,15.8 µM (active),–
Fc1ccc(-c2ccnc3nc(N4CCOCC4)nn23)cc1,10 µM (active),–
Cc1ccc(C(=O)NNC(=O)c2cc3cc4ccccc4nc3s2)cc1,inactive,–
Cc1ccc(C(=O)N/N=C/c2ccc(S(=O)(=O)O)o2)c(Cl)c1,inactive,–
CCCc1cc(=O)oc2cc(OCc3cc(OC)c(OC)c(OC)c3)c(Cl)cc12,inactive,–
CO[C@H]1COC(=O)CCC[C@@H](C)[C@H](OC)COC(=O)[C@H]2CCCN2C(=O)C/C=C\[C@@H]1C,–,-4.29% [at 11.4 µM] (inactive)
CC(=O)N1CCc2cc(Br)cc(S(=O)(=O)N3CCN(C(=O)c4ccco4)CC3)c21,inactive,–
CCOC(=O)CSc1nnc(NC(=O)c2cccc(S(=O)(=O)N3CCCCCC3)c2)s1,inactive,–
Cc1scc2c1N(C(=O)CN1CCN(C)CC1)c1ccccc1NC2=O,inactive,–
O=C1c2ccccc2C(=O)N1CC1c2ccccc2CCN1S(=O)(=O)c1ccccc1 (configuration not stated),inactive,–
Cc1cccc(CNc2cc(-c3cccc(C#N)c3)ncn2)c1,0.158 µM (active),–
CCN(CC)S(=O)(=O)c1cccc2c(N(C)C)cccc12,7.08 µM (active),–
COc1nc(C)nc(Cl)c1NC1=NCCN1,inactive,–
COc1ccc(-n2c(=O)c(CCc3ccccc3)nc3cnc(N4CCN(C)CC4)nc32)cc1,inactive,–
CN(c1ccc(C(=O)NCc2ccccn2)cc1)S(C)(=O)=O,inactive,–
Cc1cc(O)c(/C=N/Nc2cccc(Cl)c2)c(=O)o1,2.24 µM (active),–
O=C(c1ccco1)N1CCC2(CCN(Cc3ccccc3)CC2)CC1,inactive,–
CN(C)S(=O)(=O)c1nc(Cl)c2[nH]cnc2n1,–,2.44% [at 11.4 µM] (inactive)
CC(=O)c1cnc2cc(C)nn2c1C,22.4 µM (active),–
CO[C@H]1COC(=O)[C@H]2CCCN2C(=O)C/C=C\[C@@H](C)[C@H](OC)COC(=O)[C@@H](OCc2ccccc2)/C=C\[C@@H]1C,–,-3.46% [at 11.4 µM] (inactive)
CN(C)CC(C)(C)CN1c2ccccc2Sc2ccccc21,–,-17.7% [at 11.4 µM] (inactive)
Cn1c([N+](=O)[O-])cnc1COC(N)=O,inactive,–

Compound,AC50,"activity, negative = inhibition"
Cc1ccccc1-c1cncnc1N(C)Cc1ccco1,15.8 µM (active),–
Cc1ccc(OCC(=O)NC2=NCCS2)cc1,8.91 µM (active),–
Cc1cnc(CNc2ccnc(-c3cccc(NS(C)(=O)=O)c3)n2)cn1,20 µM (active),–
CN1CCc2cc(NC(=O)Nc3cccnc3)ccc21,0.0794 µM (active),–
CC(=O)Oc1cc(C(F)(F)F)ccc1C(=O)O,–,-7.55% [at 25.6 µM] (inactive)
c1ccc(CSc2nnc([C@@H]3CCCN3)o2)cc1,25.1 µM (active),–
COc1ccccc1CN(Cc1cc2cc3c(cc2[nH]c1=O)OCCO3)Cc1nnnn1Cc1ccco1,17.8 µM (active),–
O=c1nc(-c2ccccc2)n(-c2ccccc2)c2ncccc12,inactive,–
C=C(C)COc1ccc(-c2n[nH]c(C)c2-c2ccc(OC)cc2)c(O)c1,14.1 µM (active),–
COc1cc(/C=C(\C#N)C(=O)c2ccc(O)c(O)c2)cc(I)c1O,15.8 µM (active),–
c1ccc(-c2nnc(SCCC3OCCCO3)o2)cc1,1.78 µM (active),–
COc1ccccc1CNc1ncnc2ccc(-c3ccoc3)cc12,2.51 µM (active),–
CO/N=C(\C(=O)N[C@@H]1C(=O)N2C(C(=O)[O-])=C(C[N+]3(C)CCCC3)CS[C@@H]12)c1csc(N)n1,inactive,–
CCn1c(CNC(=O)COc2ccc(C(C)C)cc2)nnc1SCC(=O)Nc1cc(F)ccc1C,inactive,–
O=c1ccc(Oc2nc(N3CCOCC3)nc(N3CCOCC3)n2)n[nH]1,inactive,–
COc1cc(OC)c2c(c1)C(=O)c1cc(OC)cc(OC)c1C2=O,2 µM (active),–
CCC[C@H](Sc1nc(N)nc2nc[nH]c12)C(=O)O,–,-9.79% [at 11.4 µM] (inactive)
O=C(Nc1ccccc1Cl)c1ccn[nH]1,0.794 µM (active),–
COCCn1c(=O)c(-c2cccs2)nc2cnc(Oc3ccccc3)nc21,2 µM (active),–
O=C(NCCNC[C@@H](O)COc1ccc(O)cc1)N1CCOCC1,inactive,–
O=C1C(=O)N(c2cccc(Cl)c2)C(c2ccccc2[N+](=O)[O-])/C1=C(\O)c1ccccc1 (configuration not stated),inactive,–
O=C(O)c1cccnc1Nc1cccc(C(F)(F)F)c1,5.01 µM (active),–
CCNc1ncc2nc(-c3cccc(C#N)c3)c(=O)n(C)c2n1,2.51 µM (active),–

Compound,AC50,"activity, negative = inhibition"
COc1ccccc1NC(=O)c1cnc2n(c1=O)CCS2,2.24 µM (active),–
Cn1c(=O)c2[nH]c(COCc3nc4c([nH]3)c(=O)n(C)c(=O)n4C)nc2n(C)c1=O,–,4.47% [at 2.29 µM] (inactive)
CCc1cccc(CC)c1NC(=O)CN(CC(=O)O)CC(=O)O,inactive,–
COc1cccc(C(=O)/C=C/c2ccc(SC)cc2)c1,2.51 µM (active),–
CN(C/C=C\c1ccccc1)Cc1cccc2ccccc12,2 µM (active),–
CCCCCc1nnc(NC(=O)C(=O)OCC)s1,inactive,–
COc1ccc(C2/C(=C(/O)c3ccc4c(c3)CC(C)O4)C(=O)C(=O)N2CCN2CCOCC2)cc1 (configuration not stated),inactive,–
COc1ccc([N+](=O)[O-])cc1NCc1ccccc1C,2.82 µM (active),–
CC(=O)CC(=O)[C@@]1(O)CC[C@@H]2[C@@H]3C=C(C)C4=CC(=O)CC[C@@H]4[C@H]3CC[C@]21C,inactive,–
CO[C@@H]1COC(=O)[C@H]2CCCN2C(=O)C/C=C\[C@@H](C)[C@H](OC)COC(=O)[C@H]2CCCN2C(=O)C/C=C\[C@H]1C,–,-18.1% [at 11.4 µM] (inactive)
CCOC(=O)CSc1n[nH]c(-c2cccnc2)n1,2.51 µM (active),–
Cc1nc(SCC(=O)NCCc2ccc(Cl)cc2)nc(C)c1C,20 µM (active),–
Cc1cc(C)n(C(=O)c2cc3ccccc3c(=O)o2)n1,7.08 µM (active),–
COc1ccc(CCNc2nc(-c3cccnc3)cs2)cc1OC,0.355 µM (active),–
Cc1cccc(CNc2cc(-c3ccccc3CN(C)C)ncn2)c1,25.1 µM (active),–
CCOC(=O)c1cc(-c2ccccc2)sc1NC(=O)C(C)(C)C,inactive,–
Cc1nc2cnc(Oc3cccc(Cl)c3)nc2n(CCc2ccccc2)c1=O,12.6 µM (active),–
CC(=O)OC[C@@H]1O[C@H](CCON=C(C)C)C=C[C@@H]1OC(C)=O,–,4.98% [at 11.4 µM] (inactive)
CCCCNC(=O)NS(=O)(=O)c1ccc(C)cc1,–,-9.95% [at 25.6 µM] (inactive)
CCCn1nc2cc(C(=O)NCCc3ccc(C)cc3)ccc2c1OCC,inactive,–
COc1cccc(NC(=O)C2c3cc(OC)c(OC)cc3C(=O)N(C)C2c2cccnc2)c1 (configuration not stated),inactive,–
CCNC(=S)NNC(=O)c1cc(C2CC2)nc2ccccc12,8.91 µM (active),–
C[C@@H](N)[C@@H](C)Cc1ccccc1,–,-20% [at 11.4 µM] (inactive)
